Only some compounds are listed: those with a hit (about 2.6% of all), similar ones and a draw of the others.
PMP22 txn prim – Cell-based coincidence reporter assay to measure PMP22 gene transcription in S16 Pmp22-F2sN cells - Primary screen. S16 Pmp22-F2sN Schwann cells, FLuc/NLuc coincidence luminescence, 24 h. Potency, µM (titrated, usually from 57.5 µM), actives largely listed as inhibitors. 43,000 tested, 2% active; active means clear falling dose curves in both reporters; inconclusive means both reporters move, but less clearly or upward; inactive means either reporter flat; the % is the NLuc reporter signal
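qHTS, 1536-well. Cells seeded, compounds added by pin tool, 24 h 37C. Nano-Glo reagent 1 (lysis/FLuc), 10 min RT, read; Stop&Glo, 10 min RT, read NLuc.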
mTORC1 inh – Acumen qHTS Assay for Inhibitors of the mTORC1 Signaling Pathway in MEF (Tsc2-/-, p53-/-) Cells: Sytravon; Tsc2-/- p53-/- MEF, phospho-rpS6 immunofluorescence/PI, 24 h; Potency, µM (doses to about 38.3 µM), actives largely listed as inhibitors; 44,000 tested, 0.78% active; further: nearly all actives have a fitted effect of over 50% in size
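Compounds act on Tsc2-/-, p53-/- fibroblasts carrying an empty vector for 24 h before fixation and dual staining for phospho-S6 and DNA (propidium iodide). Values are percentages of cells above a rapamycin-defined pS6/PI threshold.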
S16 F2sN tox – Cell viability qHTS assay in S16 Pmp22-F2sN cells. Potency, µM (highest dose often 57.5 µM), usual class: cytotoxic. 43,000 tested, 0.48% active. S16 Pmp22-F2sN Schwann cells viability, CellTiter-Glo, 24 h; further: nearly all actives have a fitted effect of over 65% in size
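Used to flag compounds lowering reporter output through toxicity, this quantitative HTS measures ATP-based CellTiter-Glo luminescence in S16 Pmp22-F2sN Schwann cells after 24 h compound exposure at 37C.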
OvCa metastasis – Primary qHTS assay for Inhibitors of ovarian cancer metastasis using an organotypic tumor microenvironment (TME) model; AID 1963576, 2024; 46,000 tested, 0.1% active; Potency, µM (highest dose often 45.8 µM), most hits filed as inhibitors; SKOV3ip1-GFP adhesion/invasion on 3D omental model, fluorescence; further: nearly all actives have a fitted effect of over 65% in size
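A 3D layer of primary human omental fibroblasts, mesothelial cells, fibronectin and collagen I, grown 48 hr, received SKOV3ip1-GFP cells in serum-free medium plus compounds at 0.36-46 umol/L. After 2 hr RT and 16 hr 37 C, fixed adherent GFP cells were counted; normalized to DMSO and tomatine.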
GALC G270D up – A Novel Cell-Based Assay to Identify Small Molecules for B -Galactocerebrosidase; 45,000 tested, 0.1% active; 145M-Twi-hGALC-G270D cells (Twitcher mouse brain line with human GALC G270D), HMU-beta-Gal fluorescence, 48 h; Potency, µM (top dose mostly 57.5 µM), most hits filed as activators; AID 1159614, 2016; P54803; further: nearly all actives have a fitted effect of over 65% in size
Target sequence (P54803 whole entry G286D): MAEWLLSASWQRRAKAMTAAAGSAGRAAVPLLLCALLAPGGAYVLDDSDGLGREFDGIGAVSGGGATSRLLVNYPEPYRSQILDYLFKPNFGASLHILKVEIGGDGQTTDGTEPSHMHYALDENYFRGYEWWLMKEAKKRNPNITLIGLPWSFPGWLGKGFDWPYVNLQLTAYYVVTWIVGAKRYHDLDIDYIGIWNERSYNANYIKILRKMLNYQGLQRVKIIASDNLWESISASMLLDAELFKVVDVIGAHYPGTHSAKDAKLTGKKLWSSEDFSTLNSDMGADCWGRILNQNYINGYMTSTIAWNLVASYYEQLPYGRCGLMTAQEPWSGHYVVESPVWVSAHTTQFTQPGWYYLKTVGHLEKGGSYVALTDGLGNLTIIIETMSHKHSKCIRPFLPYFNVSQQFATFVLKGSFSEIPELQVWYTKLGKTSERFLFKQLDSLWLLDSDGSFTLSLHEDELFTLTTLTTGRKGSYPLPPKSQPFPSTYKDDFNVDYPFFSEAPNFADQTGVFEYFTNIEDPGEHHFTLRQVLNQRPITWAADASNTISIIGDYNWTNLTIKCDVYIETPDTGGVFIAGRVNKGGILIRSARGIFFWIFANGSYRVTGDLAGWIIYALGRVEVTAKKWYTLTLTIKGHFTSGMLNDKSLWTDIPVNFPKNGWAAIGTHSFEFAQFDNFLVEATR
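Brain-derived Twitcher mouse 145M-Twi cells stably expressing human GALC-G270D or wild-type GALC, treated live, then residual GALC activity read by fluorescence of HMU-b-Gal substrate (0.1 mM final) in citrate-phosphate buffer pH 5.2 with sodium taurocholate. Signal increase indicates enhancement.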
Of the large screens only hits and unclear results are named; the others gave an inactive call. Unless noted, the call rests on the fitted dose curve; in most records, active means well fitted curve in the direction sought with a large enough effect; inconclusive means small, poorly fitted or top-dose-only effect, or another doubt; inactive means no such curve, though single readings can be large; an effect the other way counts as inactive or inconclusive.

CCN(c1ccccc1)S(=O)(=O)c1ccc(NC(=O)c2nc(S(C)(=O)=O)ncc2Cl)cc1	PMP22 txn prim 1.7µM, mTORC1 inh 3.3µM, S16 F2sN tox 4.5µM, OvCa metastasis inconclusive
O=C1CSC(=O)N1C(CCc1ccncc1)COc1ccc(-c2cccc([N+](=O)[O-])c2)cc1 (centres undefined)	none (no result: PMP22 txn prim, mTORC1 inh, S16 F2sN tox, GALC G270D up)
C[C@H]1[C@@H](OC(=O)CCC(=O)O)O[C@@H]2O[C@@]3(C)CC[C@@H]4[C@H](C)CC[C@@H]1[C@@]24OO3	none (no result: PMP22 txn prim, mTORC1 inh, S16 F2sN tox, GALC G270D up)
COc1ccccc1N1CCN(C(=O)c2ccc(Nc3nc4ccccc4n4nnnc34)cc2)CC1	PMP22 txn prim inconclusive, S16 F2sN tox 3.5µM
Cc1cc(N2CCN(C)CC2)nc2ccc(NC(=O)Nc3ccc(F)cc3)cc12	PMP22 txn prim inconclusive, S16 F2sN tox inconclusive
COc1ccc(Cl)cc1NS(=O)(=O)c1cc(-c2cc(C)no2)ccc1C	none
Cc1cc(N2CCCCC2)nc2ccc(NC(=O)/C=C/c3ccccc3OC(C)C)cc12	mTORC1 inh 16µM
CC(C)OCc1cc(CN2CCN(c3cccc(C(F)(F)F)c3)CC2)c(O)c2ncccc12	PMP22 txn prim 6.5µM, mTORC1 inh inconclusive, S16 F2sN tox inconclusive
FC(F)(F)c1cccc(N2CCN(Cc3nnc(-c4ccccc4)o3)CC2)c1	none
O=C(c1cc2ccc3cccnc3c2[nH]1)N1CCN(c2cccc(C(F)(F)F)c2)CC1	none
CCOCCCNC(=O)c1cc2c(=O)n(C)c3ccccc3c2n1C	PMP22 txn prim inconclusive
CCOCc1cc(CN2CCN(c3cccc(C(F)(F)F)c3)CC2)c(O)c2ncccc12	PMP22 txn prim 4.5µM, mTORC1 inh inconclusive, S16 F2sN tox inconclusive
CCn1c(-c2nonc2N)nc2cnc(Oc3cccc(NC(=O)c4ccc(OCCN5CCOCC5)cc4)c3)cc21	none (no result: PMP22 txn prim, mTORC1 inh, S16 F2sN tox, GALC G270D up)
Cc1cc(C)cc(NC(=O)Nc2ccc3nc(N4CCN(C)CC4)cc(C)c3c2)c1	PMP22 txn prim inconclusive, S16 F2sN tox inconclusive, GALC G270D up 18µM
CCOC(=O)c1c(C)[nH]c(CCC(=O)NCCCN2CCN(c3ccc(F)cc3)CC2)c1C	PMP22 txn prim inconclusive
C#CCN(C)CC1=Cc2ccccc2Oc2ccccc21	none (no result: PMP22 txn prim, mTORC1 inh, S16 F2sN tox, GALC G270D up)
CCSc1ncc(Cl)c(C(=O)Nc2nnc(CC)s2)n1	none
COc1ccc(Nc2nc(N)c3cc(OC)c(OC)cc3n2)cc1	PMP22 txn prim inconclusive, mTORC1 inh 18µM, S16 F2sN tox inconclusive, OvCa metastasis inconclusive
COc1cccc(/C=C/C(=O)Nc2ccc3nc(N4CCN(C)CC4)cc(C)c3c2)c1OC	PMP22 txn prim inconclusive, mTORC1 inh inconclusive, S16 F2sN tox 32µM, OvCa metastasis inconclusive
CCS(=O)(=O)c1ncc(Cl)c(C(=O)Nc2ccc(S(=O)(=O)N(C)c3ccccc3)cc2)n1	PMP22 txn prim 1µM, mTORC1 inh 0.41µM, S16 F2sN tox 4.5µM
Cn1c(=O)c2c(nc(NCc3ccccc3)n2Cc2ccccc2)n(C)c1=O	PMP22 txn prim 13µM, S16 F2sN tox inconclusive
Cc1cc(Nc2ccc(Cl)cc2C)nc(-n2nc(C)cc2C)n1	PMP22 txn prim 7µM, S16 F2sN tox 5.6µM
CC(=O)c1ccc(N2CCN(S(=O)(=O)c3ccc4c(c3)CC(C)N4C(=O)C3CCC3)CC2)cc1 (centres undefined)	PMP22 txn prim 13µM, S16 F2sN tox inconclusive
Cc1ccc(-n2nc3c(N4CCC(C(=O)NCCc5ccccc5)CC4)nnc(C)c3c2C)cc1	PMP22 txn prim inconclusive, S16 F2sN tox 28µM
CC(CCO)Nc1nc2c(c(=O)n(C)c(=O)n2C)n1Cc1ccc(Br)cc1 (centres undefined)	PMP22 txn prim inconclusive, S16 F2sN tox inconclusive, GALC G270D up 22µM
